Records with an inconclusive call do not appear. Active and inactive are the calls of the source. The call rests on the fitted dose curve; in most records, active means well fitted cell-killing curve with a large enough effect (not every such curve was filed as active); inconclusive means small, poorly fitted or top-dose-only effect, or another doubt; inactive means no such curve, though single readings can be large or run the other way.
test: qHTS Assay for Agonists of the Relaxin Receptor RXFP1: Cytotoxicity SAR; conditions: HEK293-RXFP1 viability, ATPLite luminescence, 72 h; series mostly up to 78.1 µM; activity change, negative = cytotoxicity: at the top concentration
From the text: The relaxin hormone is involved in the variety of biological functions in normal tissues and diseases. The role of relaxin is well-established in female reproduction and parturition, mammary gland and endometrial development, maintenance of myometrial quiescence during pregnancy. Relaxin signaling through its G protein-coupled receptor (GPCR) RXFP1 results in ECM remodeling through regulation of collagen deposition, cell invasiveness, proliferation and overall tissue homeostasis. […] Recombinant human relaxin (rhRlx) is currently being tested in clinical trials as a protective agent in congestive heart failure, in treating severe preeclampsia, and as an anti-fibrotic agent in systemic sclerosis. In the primary screen, upon relaxin binding RXFP1 activation leads to the activation of adenylate cyclase (AC) via Gs. cAMP will activate PKA, which phosphorylates many signaling proteins. Thus, detection of cAMP increase is an easy and reliable indication of relaxin receptor activation. To screen for agonists of the relaxin receptor, a HEK293T cell line stably transfected with RXFP1 was used. RXFP1 activation was assayed by changes in cAMP levels as detected with a time-resolved fluorescence energy transfer (TR-FRET) cAMP detection kit. We conducted this followup assay to measure the effect of the lead candidates on cell health by measuring ATP levels (ATPLite). NIH Chemical Genomics Center [NCGC] NIH Molecular Libraries Probe Production Centers Network [MLPCN] MLPCN Grant: R03 MH085705-01A1 Assay Submitter (PI): Alexander Agoulnik
In this assay, the luciferase enzyme catalyzes the conversion of the added substrate D-luciferin to oxyluciferin and light with ATP. Thus, the emitted light is proportional to the ATP concentration. To evaluate the cytotoxic properties of the compounds, HEK293-RXFP1 cells were incubated with compounds for 72 h in growth media (DMEM 10% FBS, 1x Pen/Strep, 0.5 mg/mL G418) in 384-well format. After compound incubation, the levels of ATP in each well were measured with the addition of the ATPLite assay reagent.

Compound | Potency | activity change, negative = cytotoxicity
O=C(Nc1cccc(Cl)c1)c1ccccc1NC(=O)C1CCCCC1 | 29.7 µM (active) | 
O=C(Nc1cccc(S(=O)(=O)C(F)(F)F)c1)c1ccccc1NC(=O)C1CCCCC1 | 14.9 µM (active) | 
CCOc1ccccc1C(=O)Nc1sccc1C(=O)Nc1cccc(S(=O)(=O)C(F)(F)F)c1 | 7.47 µM (active) | 
O=C(Nc1cccc(-c2cccc(C(F)(F)F)c2)c1)c1ccccc1NC(=O)C1CCCCC1 | 23.6 µM (active) | 
CCOc1ccccc1C(=O)Nc1ccncc1C(=O)Nc1cccc(S(=O)(=O)C(F)(F)F)c1 | 2.36 µM (active) | 
O=C(Nc1cccc(C(F)(F)F)c1)c1ccccc1NC(=O)C1CCCCCC1 | 5.93 µM (active) | 
CSc1cccc(NC(=O)c2ccccc2NC(=O)C2CCCCC2)c1 |  | -31% (inactive)
Cc1ccccc1C(=O)Nc1ccccc1C(=O)Nc1cccc(C(F)(F)F)c1 |  | -69.3% (inactive)
O=C(Nc1cccc(C(F)(F)F)c1)c1ccccc1NC(=O)c1ccccc1OC(F)(F)F |  | -38% (inactive)
COc1ccccc1C(=O)Nc1cccc(C(=O)Nc2cccc(C(F)(F)F)c2)c1 | 18.8 µM (active) | 
CCOc1ccccc1C(=O)Nc1ccccc1CNc1cccc(S(=O)(=O)C(F)(F)F)c1 |  | -26.1% (inactive)
O=C(Nc1cccc(C(F)(F)F)c1)c1ccccc1NC(=O)C1CCCC1 |  | -68.8% (inactive)
CN(C)CCOc1ccccc1C(=O)Nc1ccccc1C(=O)Nc1cccc(C(F)(F)F)c1 |  | -98.1% (inactive)
O=C(Nc1cccc([N+](=O)[O-])c1)c1ccccc1NC(=O)C1CCCCC1 |  | -31.8% (inactive)
CCOc1ccccc1C(=O)Nc1cnccc1C(=O)Nc1cccc(S(=O)(=O)C(F)(F)F)c1 | 23.6 µM (active) | 
CCOc1ccccc1C(=O)NCCC(=O)Nc1cccc(S(=O)(=O)C(F)(F)F)c1 |  | -65.1% (inactive)
CC(C)Oc1ccccc1C(=O)Nc1ccccc1C(=O)Nc1cccc(S(=O)(=O)C(F)(F)F)c1 | 9.4 µM (active) | 
O=C(Nc1cccc(C(F)(F)F)c1)c1ccccc1NC(=O)C1CCCCC1 | 18.8 µM (active) | 
O=C(NCc1ccco1)c1ccccc1NC(=O)c1ccccc1NC(=O)C1CCCCC1 |  | -43.9% (inactive)
O=C(Nc1cccc(C(F)(F)F)c1)c1ccccc1NC(=O)C1CC1 |  | -17.1% (inactive)

Compound | Potency | activity change, negative = cytotoxicity
COc1ccc(C(=O)Nc2ccccc2C(=O)Nc2cccc(C(F)(F)F)c2)cc1 |  | -49.6% (inactive)
O=C(Nc1ccccc1C(=O)Nc1cccc(C(F)(F)F)c1)c1cccnc1 |  | -17.2% (inactive)
O=C(NCc1cccc(C(F)(F)F)c1)c1ccccc1NC(=O)C1CCCCC1 | 11.8 µM (active) | 
COCCNc1ccccc1C(=O)Nc1cccc(C(F)(F)F)c1 | 29.7 µM (active) | 
CCOc1ccccc1C(=O)Nc1ccccc1C(=O)Nc1cccc(C(F)(F)F)c1 |  | -13.9% (inactive)
CCOc1ccccc1-c1nc2c(C(=O)Nc3cccc(S(=O)(=O)C(F)(F)F)c3)cccc2[nH]1 |  | 3.81% (inactive)
O=C(Nc1cccc(SC(F)(F)F)c1)c1ccccc1NC(=O)C1CCCCC1 |  | -42.9% (inactive)
O=C(Cc1ccccc1)Nc1ccccc1C(=O)Nc1cccc(C(F)(F)F)c1 | 47.1 µM (active) | 
CCCOc1ccccc1C(=O)Nc1ccccc1C(=O)Nc1cccc(S(=O)(=O)C(F)(F)F)c1 | 9.4 µM (active) | 
COc1ccccc1CNc1ccccc1C(=O)Nc1cccc(C(F)(F)F)c1 | 23.6 µM (active) | 
CCCCOc1ccccc1C(=O)Nc1ccccc1C(=O)Nc1cccc(S(=O)(=O)C(F)(F)F)c1 |  | -59.1% (inactive)
O=C(Nc1cccc(-c2ccccc2C(F)(F)F)c1)c1ccccc1NC(=O)C1CCCCC1 |  | -39.7% (inactive)
COc1ccccc1C(=O)Nc1ccccc1C(=O)Nc1cccc(C(F)(F)F)c1 |  | -43.3% (inactive)
O=C(Nc1ccc(C(F)(F)F)cc1)c1ccccc1NC(=O)C1CCCCC1 | 11.8 µM (active) | 
COc1ccccc1C(=O)Nc1ccccc1C(=O)N(C)c1cccc(C(F)(F)F)c1 | 29.7 µM (active) | 
COc1ccccc1-c1ccccc1C(=O)Nc1cccc(C(F)(F)F)c1 | 23.6 µM (active) | 
CC(C)Oc1ccccc1C(=O)Nc1ccccc1C(=O)Nc1cccc(C(F)(F)F)c1 |  | -63% (inactive)
COc1ccccc1C(=O)N(C)c1ccccc1C(=O)N(C)c1cccc(C(F)(F)F)c1 | 59.3 µM (active) | 
O=C(Nc1cccc(Br)c1)c1ccccc1NC(=O)C1CCCCC1 |  | -27.7% (inactive)
CCOc1ccccc1S(=O)(=O)Nc1ccccc1C(=O)Nc1cccc(S(=O)(=O)C(F)(F)F)c1 | 5.93 µM (active) | 
